This is an account of results in PubChem BioAssay (NCATS).

Results filed as inconclusive are left out. Activity calls are given as the source filed them. Calls come from the whole dose curve; as a rule, active = well fitted inhibition curve with a large enough effect; inconclusive = small, poorly fitted or top-dose-only effect; inactive = no such curve, though single readings can be large or run the other way. Where a SMILES comes first, the peptide text is derived from it. [ ]: non-standard residue; d: D form. 2Abz = Nc1ccccc1C(=O)O
% is set by controls: 0 for no effect and ±100 for the full control effect; potency is the fitted concentration of half-maximal effect.

This assay deals with Zika virus NS2B-NS3 protease (unlinked complex). The assay can be described thus: Primary screen GU Rhodamine qHTS for Zika virus inhibitors: Unlinked NS2B-NS3 protease assay (AID 1347159). Note: nearly all actives have a fitted effect of over 60% in size. Particulars: Recombinant ZIKV NS2B-NS3 protease, Rhodamine110 substrate fluorescence; series mostly up to 107 µM; activity change, negative = inhibition: at the top concentration. The gist of the method:
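Buffer 10 mM Tris-HCl pH 8.0, 0.01% Tween 20. Unlinked protease 25 nM; compound preincubation 15 min, RT, protected from light. Substrate Rhod110, 1.5 microM; ~15% conversion in 15 min.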
Take `CCOC(=O)[C@H]1O[C@@H]1C(=O)N[C@@H](CC(C)C)C(=O)NCCC(C)C`: the “activity change, negative = inhibition” value is 0% (inactive).

On to `COC(=O)CC1(O)C(=O)Nc2ccccc21` (centres undefined), for which the “activity change, negative = inhibition” value was 1.6% (inactive).

`CCC(C)(O)C(O)C(=O)OCc1ccc(O[C@@H]2O[C@H](CO)[C@@H](O)[C@H](O)[C@H]2O)cc1` (some centres undefined): the “activity change, negative = inhibition” value was 7.59% [at 57.1 µM] (inactive).

`C=CC1C(O[C@@H]2O[C@H](CO)[C@@H](O)[C@H](O)[C@H]2O)OC=C(C(=O)OC)C1CC(=O)O` (some centres undefined): the “activity change, negative = inhibition” value is 20.6% [at 57.1 µM] (inactive).

On to `C=C[C@H]1[C@H](O[C@@H]2O[C@H](CO)[C@@H](O)[C@H](O)[C@H]2O)OC=C2C(=O)OCC[C@]21O`, for which the Potency was 35.5 µM (active).

For `O=C(O)c1cc(O[C@@H]2O[C@H](CO[C@@H]3OC[C@@H](O)[C@H](O)[C@H]3O)[C@@H](O)[C@H](O)[C@H]2O)c2ccccc2c1O`, the “activity change, negative = inhibition” value was -17.1% [at 57.1 µM] (inactive).

Take `O=C(c1ccc(NS(=O)(=O)c2cccc3cccnc23)cc1)N1CCN(CC2CC2)CC1`: the “activity change, negative = inhibition” value was 5.54% (inactive).

`O=C(O)c1n[nH]c2c1C[C@H]1C[C@@H]21`: the “activity change, negative = inhibition” value is 27.7% (inactive).

For the molecule `COC(=O)[C@@H]1C2CC3c4[nH]c5ccccc5c4CCN3CC2CC[C@@H]1O` (some centres undefined), the “activity change, negative = inhibition” value was 0% (inactive).

Regarding `Cc1cccc(-c2[nH]c(CNc3ccccc3F)nc2-c2ccc3ncnn3c2)n1`, the “activity change, negative = inhibition” value was 39.4% (inactive).

Take `CCCCN(CCCC)C(=O)CN1C[C@H](c2ccc3c(c2)OCO3)[C@@H](C(=O)O)[C@@H]1c1ccc(OC)cc1`: the Potency is 28.2 µM (active).

Take `CC(/C=C/C1(O)C(C)(C)CC(O)CC1(C)O)OC1OC(CO)C(O)C(O)C1O` (centres undefined): the “activity change, negative = inhibition” value was 8.33% [at 57.1 µM] (inactive).

`C=CCc1ccc(O[C@@H]2O[C@H](CO[C@@H]3O[C@@H](C)[C@H](O)[C@@H](O)[C@H]3O)[C@@H](O)[C@H](O)[C@H]2O)cc1`: the “activity change, negative = inhibition” value is -12.2% [at 57.1 µM] (inactive).

As for `Cc1cc(Nc2ncc(Cl)c(Nc3ccccc3S(=O)(=O)C(C)C)n2)c(OC(C)C)cc1C1CCNCC1`, the “activity change, negative = inhibition” value is 39.4% (inactive).

For the molecule `CC1(C)CC2C3=CCC4C5(C)CCC(OC6OC(CO)C(O)C(OC7OC(CO)C(O)C(OC8OC(CO)C(O)C(OC9OC(COC%10OC(CO)C(O)C(O)C%10O)C(O)C(O)C9O)C8O)C7O)C6O)C(C)(C)C5CCC4(C)C3(C)CCC2(C(=O)O)CC1O` (centres undefined), the activity change, negative = inhibition is -21.5% [at 19.1 µM] (inactive).

Regarding `C=CC1(C)CC(O)C2(CCC3C(C)(C(=O)O)CCCC3(C)C2=O)C1` (centres undefined), the “activity change, negative = inhibition” value is 21.2% (inactive).

With `C[C@@H]1O[C@@H](OC[C@H]2O[C@@H](OCC3CCC4CC3C4(C)C)[C@H](O)[C@@H](O)[C@@H]2O)[C@H](O)[C@H](O)[C@H]1O` (some centres undefined), the “activity change, negative = inhibition” value was -24.3% [at 57.1 µM] (inactive).

For `C[C@H](NCc1ccc(OCc2ccccc2F)cc1)C(N)=O`, the “activity change, negative = inhibition” value was -5.36% (inactive).

Regarding `C=CC(C)(O)CC/C=C(\C)C(=O)OC1CC2(C(=O)O)CCC3(C)C(=CCC4C5(C)CCC(OC6OC(COC7OCC(O)C(O)C7O)C(O)C(OC7OCC(O)C(O)C7O)C6OC6OC(CO)C(O)C(O)C6OC6OCC(O)C(O)C6O)C(C)(C)C5CCC43C)C2CC1(C)C` (centres undefined), the activity change, negative = inhibition was -12.7% [at 19.1 µM] (inactive).

For `CCC(C)C1NC(=O)C2CCCN2C(=O)C(C(C)C)NC(=O)c2ccccc2NC(=O)C(Cc2ccc(O)cc2)NC(=O)C(C)NC(=O)C(C(C)O)NC1=O` (centres undefined) (cyclo([2Abz]VPITAY); configuration not given here), the “activity change, negative = inhibition” value was 1.08% [at 32.5 µM] (inactive).

With `COC(=O)[C@H](OC(C)=O)[C@H]1C(C)(C)C(=O)[C@H]2CC3=C4CC(=O)O[C@@H](c5ccoc5)[C@]4(C)CCC3[C@@]1(C)C2=O` (some centres undefined), the “activity change, negative = inhibition” value is -13.3% [at 57.1 µM] (inactive).

For the molecule `CC(C)(O)/C=C1/C(=O)C(C)(C)C(=O)C(C)(C)C1(O)O[C@@H]1O[C@H](COC(=O)c2cc(O)c(O)c(O)c2)[C@@H](O)[C@H](O)[C@H]1O` (some centres undefined), the “activity change, negative = inhibition” value was -2.63% [at 32.5 µM] (inactive).

As to `C/C=C1/[C@H](O[C@@H]2O[C@H](CO)[C@@H](O)[C@H](O)[C@H]2O)OC=C(C(=O)OC)[C@H]1CC(=O)O[C@@H]1O[C@H](CO)[C@@H](O)[C@H](O)[C@H]1O`, the “activity change, negative = inhibition” value is 19.7% [at 32.5 µM] (inactive).

`C[C@@H]1CC[C@]2(C)C(C[C@@H](O)[C@H](O)[C@]23CO3)[C@@]1(C)CCc1ccoc1` (some centres undefined): the “activity change, negative = inhibition” value was -9.12% (inactive).

`O=C1CC(c2ccc([N+](=O)[O-])cc2)=NN1c1ccccc1`: the Potency is 39.8 µM (active).

Turning to `CC(C)=CCc1ccc(Oc2c(O)cc(C)cc2CO)c(C(=O)O)c1O`, the Potency is 6.31 µM (active).

On to `CO/N=C(/C(=O)N[C@@H]1C(=O)N2C(C(=O)O)=C(CSC(=O)c3ccco3)CS[C@H]12)c1csc(N)n1`, for which the Potency was 35.5 µM (active).

Consider `CC(=O)OC1C(O)CC(O[C@@H]2O[C@H](CO)[C@@H](O)[C@H](O)[C@H]2O)C2CCC3C(=O)OC(c4ccoc4)CC3(C)C21` (some centres undefined), for which the “activity change, negative = inhibition” value was 15.7% [at 57.1 µM] (inactive).

`C=C1CC[C@H]2[C@@H](/C=C(\C)C(=O)[C@@]3(OC(C)=O)C[C@H](C)[C@H](OC(C)=O)[C@@H]3[C@H]1OC(C)=O)C2(C)C`: the Potency was 7.94 µM (active).

`OC[C@H]1O[C@@H](Oc2ccc3c(c2)OC[C@H]2c4cc5c(cc4O[C@@H]32)OCO5)[C@H](O)[C@@H](O)[C@@H]1O`: the “activity change, negative = inhibition” value is 9.04% [at 57.1 µM] (inactive).

On to `C=C1[C@H]2CC[C@]3(O)[C@@](CC[C@@H]4[C@](C)(C(=O)O)CCC[C@]43C)(C2)[C@H]1OC(=O)/C(C)=C\C`, for which the “activity change, negative = inhibition” value is -22.7% [at 57.1 µM] (inactive).

In the case of `O=C(O[C@H]1[C@@H]2C=CO[C@@H](O[C@@H]3O[C@H](CO)[C@@H](O)[C@H](O)[C@H]3O)[C@@H]2[C@@]2(CO)O[C@@H]12)c1ccc(O)cc1`, the “activity change, negative = inhibition” value was -6.63% [at 57.1 µM] (inactive).

As to `CC12CCC3c4ccc(O)cc4CCC3C1CCC2OC1OC(C(=O)O)C(O)C(O)C1O` (centres undefined), the “activity change, negative = inhibition” value is 18% (inactive).

On to `COc1cc(O[C@@H]2O[C@H](CO)[C@@H](O)[C@H](O)[C@H]2O)c(CCC(=O)OC[C@H]2O[C@@H](Oc3cc(OC)c(C4OC(=O)C(C)(O)C4O)cc3CCC(=O)O)[C@H](O)[C@@H](O)[C@@H]2O)cc1C1OC(=O)C(C)(O)C1O` (some centres undefined), for which the “activity change, negative = inhibition” value was 21.8% [at 32.5 µM] (inactive).

With `CC(=O)c1c(O)cc2cccc3c2c1CC(C)(O)O3` (centres undefined), the Potency was 35.5 µM (active).

Regarding `CC1(C)CCCC2(C)C(CO)C3CCC2C31` (centres undefined), the “activity change, negative = inhibition” value is -12.3% (inactive).

`Cc1cc(C)cc(NC(=O)Cc2ccc(OC(C)(C)C(=O)O)cc2)c1`: the “activity change, negative = inhibition” value is 12.3% (inactive).

Consider `C/C=C1\[C@H](O[C@@H]2O[C@H](CO)[C@@H](O)[C@H](O)[C@H]2O)OC=C(C(=O)OC)[C@H]1CC(=O)OC`, for which the “activity change, negative = inhibition” value is 3.66% [at 57.1 µM] (inactive).

Consider `C=Cc1cc(O)cc2nc(-c3ccc(O)c(F)c3)oc12`, for which the Potency is 35.5 µM (active).
